For experiment [1], the system named is S. cerevisiae SK1 pCDA2-eGFP (USY613), sporulating. Description: CDA2-GFP sporulation assay sensitivity score (z-score vs DMSO controls); higher = stronger inhibition of sporulation, active = hit call of the paper.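 Note: active if sensitivity score above 5.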
The subject of experiment [2] is S. cerevisiae AD1-9 (efflux-pump deficient), vegetative growth in YPD. Description: growth sensitivity score (doubling time z-score vs DMSO controls); higher = slower growth, strongly negative scores also mark growth inhibition (complete suppression), active = hit call of the paper. In outline: (§1)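 Yeast (Saccharomyces cerevisiae BY4741 and AD1-9) was grown in rich medium in microtiter plates from a starting OD600 of 0.065, with optical density read every 15 min over 24 hours. The growth sensitivity score was the difference between compound and solvent-only means, divided by the solvent-only standard deviation. Every experiment had eight solvent-only wells.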

Experiment [3] deals with S. cerevisiae BY4741 (wild-type), vegetative growth in YPD. The experiment is described as above. A digest of the protocol:
as §1

Experiment [4] deals with S. cerevisiae NKY1551 his4x/his4B, sporulating. The experiment can be described thus: HIS4 meiotic recombination assay sensitivity score (z-score vs DMSO controls); higher = stronger inhibition of sporulation/recombination, active = hit call of the paper.

Where a name gives a salt, the structure may show the parent alone. Values without a mark were called inactive.
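Throughout, for HIS4 meiotic recombination assay sensitivity score (z-score vs DMSO controls): active if sensitivity score above 5.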

Turning to `COc1cc(OC)c(C(=O)CCCN2CCCC2)c(OC)c1` [Buflomedil hydrochloride] (stock concentration (mM, diluted 1:100): 8.9), in experiment [1], the “CDA2-GFP sporulation assay sensitivity score” value was -0.24. Moreover, the growth sensitivity score is 0.38 in experiment [2] and 2.01 (active) in experiment [3].
In the case of `O=c1c(O[C@@H]2O[C@H](CO)[C@H](O)[C@H](O)[C@H]2O)c(-c2ccc(O)c(O)c2)oc2cc(O)cc(O)c12` [Hyperoside] (stock concentration (mM, diluted 1:100): 8.8), the “CDA2-GFP sporulation assay sensitivity score” value in experiment [1] is 0.06. In addition, the growth sensitivity score in experiment [2] was 0.09; in experiment [3] it was -0.31.
Consider `C[C@@H](O)[C@H]1C(=O)N2C(C(=O)O)=C(S[C@@H]3CN[C@H](C(=O)N(C)C)C3)[C@H](C)[C@H]12` [Meropenem] (stock concentration (mM, diluted 1:100): 11.4), for which the “CDA2-GFP sporulation assay sensitivity score” value in experiment [1] is -2.33. Moreover, the figures for the growth sensitivity score in experiment [2] and in experiment [3] were 0.68 and -1.19, respectively.
For `COCc1c(C(C)C)nc(C(C)C)c(/C=C/[C@@H](O)C[C@@H](O)CC(=O)O)c1-c1ccc(F)cc1` [Cerivastatin] (stock concentration (mM, diluted 1:100): 10), the “CDA2-GFP sporulation assay sensitivity score” value in experiment [1] was 0.79. The “HIS4 meiotic recombination assay sensitivity score” value in experiment [4] is 0.17. Further, the growth sensitivity score in experiment [3] was 28.6 (active).
`Clc1ccccc1C(c1ccccc1)(c1ccccc1)n1ccnc1` [Clotrimazole] (stock concentration (mM, diluted 1:100): 10): the “CDA2-GFP sporulation assay sensitivity score” value in experiment [1] was 3.7. The growth sensitivity score in experiment [2] is 2.49 (active); in experiment [3] it was 62.8 (active).
As for `CCc1nn(CCCN2CCN(c3cccc(Cl)c3)CC2)c(=O)n1CCOc1ccccc1` [Nefazodone] (stock concentration (mM, diluted 1:100): 9.3), in experiment [1], the “CDA2-GFP sporulation assay sensitivity score” value is 5.84 (active). Also, in experiment [4], the “HIS4 meiotic recombination assay sensitivity score” value was 3. In experiment [3], the growth sensitivity score is 9.68 (active).
